# Data as given in PMC11062922 (Nature Chemical Biology, 2023).
# Where two headings read alike, the source gives them in different places.
# What was measured:
# Parameters in all cases: species or system human, MV4-11 + K-562 + COLO205 + SK-N-BE2 + OVCAR-8
# ACVR1B = details: read-out: apparent Kd; compound concentrations: 100 nM and 1000 nM (sheet 'Samples'), CATDS: 5.2307110654739801E-2; n = 1
# ACVR1 = details: read-out: apparent Kd; compound concentrations: 100 nM and 1000 nM (sheet 'Samples'), CATDS: 1.9559764953072701E-2; n = 1
# ACVR2B = details: read-out: apparent Kd; compound concentrations: 100 nM and 1000 nM (sheet 'Samples'), CATDS: 2.6273503134627601E-2; n = 1
# BCR = details: read-out: apparent Kd; compound concentrations: 100 nM and 1000 nM (sheet 'Samples'), CATDS: 2.1537689296735201E-2; n = 1
# BMPR1B = details: read-out: apparent Kd; compound concentrations: 100 nM and 1000 nM (sheet 'Samples'), CATDS: 2.4616373356857599E-2; n = 1
# BRAF = details: read-out: apparent Kd; compound concentrations: 100 nM and 1000 nM (sheet 'Samples'), CATDS: 1.9586867815954801E-2; n = 1
# BUB1 = details: read-out: apparent Kd; compound concentrations: 100 nM and 1000 nM (sheet 'Samples'), CATDS: 2.2537896529622702E-2; n = 1
# CIT = details: read-out: apparent Kd; compound concentrations: 100 nM and 1000 nM (sheet 'Samples'), CATDS: 2.75730146177765E-2; n = 1
# CSNK1A1 = details: read-out: apparent Kd, compound concentrations: 100 nM and 1000 nM (sheet 'Samples'), n = 1
# CSNK1D = details: read-out: apparent Kd; compound concentrations: 100 nM and 1000 nM (sheet 'Samples'), CATDS: 4.2810001426460499E-2; n = 1
# CSNK1E = details: read-out: apparent Kd, compound concentrations: 100 nM and 1000 nM (sheet 'Samples'), n = 1
# EPHA1 = details: read-out: apparent Kd; compound concentrations: 100 nM and 1000 nM (sheet 'Samples'), CATDS: 3.1864310867846697E-2; n = 1
# FRK = details: read-out: apparent Kd; compound concentrations: 100 nM and 1000 nM (sheet 'Samples'), CATDS: 4.4669706945154999E-2; n = 1
# FYN = details: read-out: apparent Kd; compound concentrations: 100 nM and 1000 nM (sheet 'Samples'), CATDS: 2.2205933689287499E-2; n = 1
# MAPK14 = details: read-out: apparent Kd, compound concentrations: 100 nM and 1000 nM (sheet 'Samples'), n = 1
# MAPK9 = details: read-out: apparent Kd; compound concentrations: 100 nM and 1000 nM (sheet 'Samples'), CATDS: 1.8300020860960699E-2; n = 1
# MAPKAPK2 = details: read-out: apparent Kd; compound concentrations: 100 nM and 1000 nM (sheet 'Samples'), CATDS: 2.4524702318677E-2; n = 1
# PKN3 = details: read-out: apparent Kd; compound concentrations: 100 nM and 1000 nM (sheet 'Samples'), CATDS: 0.20654584562915099; n = 1
# PRKCI = details: read-out: apparent Kd; compound concentrations: 100 nM and 1000 nM (sheet 'Samples'), CATDS: 3.04574994167322E-2; n = 1
# PRKD2 = details: read-out: apparent Kd; compound concentrations: 100 nM and 1000 nM (sheet 'Samples'), CATDS: 2.0032181023514398E-2; n = 1
# PTK6 = details: read-out: apparent Kd; compound concentrations: 100 nM and 1000 nM (sheet 'Samples'), CATDS: 3.9660106147075401E-2; n = 1
# RET = details: read-out: apparent Kd; compound concentrations: 100 nM and 1000 nM (sheet 'Samples'), CATDS: 0.10726511440353401; n = 1
# RIPK2 = details: read-out: apparent Kd; compound concentrations: 100 nM and 1000 nM (sheet 'Samples'), CATDS: 0.143338451264474; n = 1
# RIPK3 = details: read-out: apparent Kd; compound concentrations: 100 nM and 1000 nM (sheet 'Samples'), CATDS: 5.5820006344930999E-2; n = 1
# RPS6KB1 = details: read-out: apparent Kd; compound concentrations: 100 nM and 1000 nM (sheet 'Samples'), CATDS: 1.9963914199749098E-2; n = 1
# SIK2 = details: read-out: apparent Kd; compound concentrations: 100 nM and 1000 nM (sheet 'Samples'), CATDS: 2.1322969574131299E-2; n = 1
# SIK3 = details: read-out: apparent Kd; compound concentrations: 100 nM and 1000 nM (sheet 'Samples'), CATDS: 2.2436255384138602E-2; n = 1
# SLK = details: read-out: apparent Kd; compound concentrations: 100 nM and 1000 nM (sheet 'Samples'), CATDS: 3.1142117408046201E-2; n = 1
# STK10 = details: read-out: apparent Kd; compound concentrations: 100 nM and 1000 nM (sheet 'Samples'), CATDS: 2.2718990110139101E-2; n = 1
# TGFBR1 = details: read-out: apparent Kd; compound concentrations: 100 nM and 1000 nM (sheet 'Samples'), CATDS: 5.82262421070339E-2; n = 1
# TGFBR2 = details: read-out: apparent Kd; compound concentrations: 100 nM and 1000 nM (sheet 'Samples'), CATDS: 8.8931452038097006E-2; n = 1
# TNIK = details: read-out: apparent Kd; compound concentrations: 100 nM and 1000 nM (sheet 'Samples'), CATDS: 1.9385936597074001E-2; n = 1
# ADCK1 = details: read-out: apparent Kd; compound concentrations: 100 nM and 1000 nM (sheet 'Samples'), CATDS: 4.1233669692049897E-2; n = 1
# AKT1 = details: read-out: apparent Kd; compound concentrations: 100 nM and 1000 nM (sheet 'Samples'), CATDS: 4.32167355318668E-2; n = 1
# AKT2 = details: read-out: apparent Kd; compound concentrations: 100 nM and 1000 nM (sheet 'Samples'), CATDS: 4.9283792774051899E-2; n = 1
# BTK = details: read-out: apparent Kd; compound concentrations: 100 nM and 1000 nM (sheet 'Samples'), CATDS: 5.4009737115297697E-2; n = 1
# CDC42BPG = details: read-out: apparent Kd; compound concentrations: 100 nM and 1000 nM (sheet 'Samples'), CATDS: 4.9090451053861402E-2; n = 1
# CSNK1G3 = details: read-out: apparent Kd; compound concentrations: 100 nM and 1000 nM (sheet 'Samples'), CATDS: 4.2624276708998099E-2; n = 1
# IARS = details: read-out: apparent Kd; compound concentrations: 100 nM and 1000 nM (sheet 'Samples'), CATDS: 4.0140361212157798E-2; n = 1
# OPA1 = details: read-out: apparent Kd; compound concentrations: 100 nM and 1000 nM (sheet 'Samples'), CATDS: 4.7870015182345502E-2; n = 1
# PIK3CD = details: read-out: apparent Kd; compound concentrations: 100 nM and 1000 nM (sheet 'Samples'), CATDS: 0.15137185396719799; n = 1
# PIM1 = details: read-out: apparent Kd; compound concentrations: 100 nM and 1000 nM (sheet 'Samples'), CATDS: 5.1032643222322503E-2; n = 1
# PIM2 = details: read-out: apparent Kd; compound concentrations: 100 nM and 1000 nM (sheet 'Samples'), CATDS: 0.19635235530270301; n = 1
# RAB14 = details: read-out: apparent Kd; compound concentrations: 100 nM and 1000 nM (sheet 'Samples'), CATDS: 4.5308660485802198E-2; n = 1
# RPS6KA3 = details: read-out: apparent Kd; compound concentrations: 100 nM and 1000 nM (sheet 'Samples'), CATDS: 4.2284934101133903E-2; n = 1
# RPS6KA6 = details: read-out: apparent Kd; compound concentrations: 100 nM and 1000 nM (sheet 'Samples'), CATDS: 6.3682849838720093E-2; n = 1
# SRC = details: read-out: apparent Kd; compound concentrations: 100 nM and 1000 nM (sheet 'Samples'), CATDS: 4.8588200967613397E-2; n = 1
# STK3 = details: read-out: apparent Kd; compound concentrations: 100 nM and 1000 nM (sheet 'Samples'), CATDS: 4.1174689810954603E-2; n = 1
# TAOK1 = details: read-out: apparent Kd; compound concentrations: 100 nM and 1000 nM (sheet 'Samples'), CATDS: 5.56620194527895E-2; n = 1
smiles,measurement,setting,value
CC(C)(CN)c1nc(-c2ccc(Cl)c(O)c2)c(-c2ccncc2)[nH]1.O=C(O)C(F)(F)F [SB-477794-AAA],potency estimated from few doses,ACVR1B,55.4 nM
same,potency estimated from few doses,ACVR1,1330 nM
same,potency estimated from few doses,ACVR2B,388 nM
same,potency estimated from few doses,BCR,833 nM
same,potency estimated from few doses,BMPR1B,488 nM
same,potency estimated from few doses,BRAF,1320 nM
same,potency estimated from few doses,BUB1,687 nM
same,potency estimated from few doses,CIT,330 nM
same,potency estimated from few doses,CSNK1A1; CATDS: 2.3707563911338599E-2,562 nM
same,potency estimated from few doses,CSNK1D,92.5 nM
same,potency estimated from few doses,CSNK1E; CATDS: 3.2440470018423401E-2,199 nM
same,potency estimated from few doses,EPHA1,210 nM
same,potency estimated from few doses,FRK,82.8 nM
same,potency estimated from few doses,FYN,730 nM
same,potency estimated from few doses,MAPK14; CATDS: 3.89835717032921E-2,119 nM
same,potency estimated from few doses,MAPK9,2000 nM
same,potency estimated from few doses,MAPKAPK2,495 nM
same,potency estimated from few doses,PKN3,2.21 nM
same,potency estimated from few doses,PRKCI,241 nM
same,potency estimated from few doses,PRKD2,1170 nM
same,potency estimated from few doses,PTK6,113 nM
same,potency estimated from few doses,RET,9.97 nM
same,potency estimated from few doses,RIPK2,5.13 nM
same,potency estimated from few doses,RIPK3,47.1 nM
same,potency estimated from few doses,RPS6KB1,1200 nM
same,potency estimated from few doses,SIK2,871 nM
same,potency estimated from few doses,SIK3,699 nM
same,potency estimated from few doses,SLK,225 nM
same,potency estimated from few doses,STK10,665 nM
same,potency estimated from few doses,TGFBR1,42.5 nM
same,potency estimated from few doses,TGFBR2,15.4 nM
same,potency estimated from few doses,TNIK,1400 nM
COc1cccc(C2=C(c3cn(C)c4ccc(Cl)cc34)C(=O)NC2=O)c1 [RO3300230-000],potency estimated from few doses,ADCK1,1860 nM
same,potency estimated from few doses,AKT1,1650 nM
same,potency estimated from few doses,AKT2,1210 nM
same,potency estimated from few doses,BTK,993 nM
same,potency estimated from few doses,CDC42BPG,1220 nM
same,potency estimated from few doses,CSNK1A1; CATDS: 4.23666657347909E-2,1730 nM
same,potency estimated from few doses,CSNK1E; CATDS: 3.8720748933532501E-2,2230 nM
same,potency estimated from few doses,CSNK1G3,1710 nM
same,potency estimated from few doses,IARS,2010 nM
same,potency estimated from few doses,MAPK14; CATDS: 5.21130062125853E-2,1070 nM
same,potency estimated from few doses,OPA1,1290 nM
same,potency estimated from few doses,PIK3CD,189 nM
same,potency estimated from few doses,PIM1,1120 nM
same,potency estimated from few doses,PIM2,133 nM
same,potency estimated from few doses,RAB14,1460 nM
same,potency estimated from few doses,RPS6KA3,1740 nM
same,potency estimated from few doses,RPS6KA6,723 nM
same,potency estimated from few doses,SRC,1250 nM
same,potency estimated from few doses,STK3,1870 nM
same,potency estimated from few doses,TAOK1,935 nM
